Test results taken from the supplement of paper PMC9135407.
“And” between values parts separate entries of the source, which are not always exact repeats. Equal values may be shown once. Where a name gives a salt, the structure may show the parent alone. The campaign covered roughly 5,800 compounds. About 620 (11%) showed activity. This is one part of a sample in which actives are shown more often than they occur. Unmarked numbers belong to inactive results.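 How the source made its calls: active = score above a cut-off or among the top three wells of a plate; in these data no inactive exceeds 0.85.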

System: primary human hepatic stellate cells (donor 1)
Assay: scaled lipid accumulation score (0 = DMSO-like, 1 = nortriptyline-like); higher = stronger HSC inactivation (lipid re-accumulation), active = hit call of the paper
Details: 48 h
[1] = library stock concentration: 1 mM
[2] = library stock concentration: 3.33 mM
[3] = library stock concentration: 10 mM

CCCCC[C@H](O)/C=C/[C@@H]1[C@H](CCCCCCC(=O)O)[C@H](O)C[C@H]1O [8-iso Prostaglandin F1.beta.]
scaled lipid accumulation score [1]: ≤ 0

Cc1[nH]ccc2c1[nH]c1cc(=O)ccc12 [Harmol hydrochloride monohydrate]
scaled lipid accumulation score: 0.689

O=C(O)CCC/C=C\C[C@H]1C(=O)C=C[C@@H]1CC[C@@H](O)CCc1ccccc1 [17-phenyl trinor-13,14-dihydro Prostaglandin A2]
scaled lipid accumulation score [1]: ≤ 0

Cc1cc(Nc2ccc(NC(=O)c3ccc(Nc4ccnc5ccccc45)cc3)cc2)nc(N)n1
scaled lipid accumulation score [2]: 0.147
scaled lipid accumulation score [3]: ≤ 0

CNCc1ccc(C)c(NC(=O)c2ccc(Nc3nc(-c4ccccc4)c4ccccc4n3)cc2)c1 [listing 1 of 2 here]
scaled lipid accumulation score [2]: 1.14 (active)

CNCc1ccc(C)c(NC(=O)c2ccc(Nc3nc(-c4ccccc4)c4ccccc4n3)cc2)c1 [listing 2 of 2 here]
scaled lipid accumulation score [3]: 0.17

CCC(C)(Oc1ccc(C2(c3ccc(OC(C)(CC)C(=O)O)cc3)CCCCC2)cc1)C(=O)O (stereo unspecified) [Clinofibrate]
scaled lipid accumulation score [2]: ≤ 0
scaled lipid accumulation score [3]: ≤ 0

CNCC[C@H](Oc1cccc2ccccc12)c1cccs1 [Duloxetine]
scaled lipid accumulation score [3]: 1.39 (active)

CNCC[C@H](Oc1cccc2ccccc12)c1cccs1
scaled lipid accumulation score [3]: 0.953 (active)

CNCC[C@@H](Oc1ccccc1C)c1ccccc1 [Tomoxetine hydrochloride]
scaled lipid accumulation score [3]: 0.484

CNCC[C@H](Oc1cccc2ccccc12)c1cccs1.Cl [Duloxetine hydrochloride]
scaled lipid accumulation score (library stock concentration: 6 mM): 1.05 (active)

CNCCC(Oc1ccccc1OC)c1ccccc1 (stereo unspecified) [Nisoxetine hydrochloride]
scaled lipid accumulation score: 0.246
scaled lipid accumulation score [3]: 0.751 and 0.328

CNCC[C@@H](Oc1ccccc1C)c1ccccc1 [Atomoxetine HCl]
scaled lipid accumulation score [2]: 0.319
scaled lipid accumulation score [3]: 0.514

CNCC[C@H](Oc1cccc2ccccc12)c1cccs1 [Duloxetine HCl]
scaled lipid accumulation score [2]: 0.357
scaled lipid accumulation score [3]: 0.796

CNCC[C@@H](Oc1ccccc1C)c1ccccc1 [Atomoxetine hydrochloride]
scaled lipid accumulation score (library stock concentration: 7.2 mM): 0.064

CNCC[C@@H](Oc1ccccc1C)c1ccccc1 [Tomoxetine]
scaled lipid accumulation score [3]: 0.59

CN(C)[C@@H](CCOc1cccc2ccccc12)c1ccccc1 [Dapoxetine HCl]
scaled lipid accumulation score [2]: 0.506
scaled lipid accumulation score [3]: 0.625

Nc1n[nH]c(N)c1N=Nc1ccc(O)cc1 [Cdk9 Inhibitor II]
scaled lipid accumulation score [2]: ≤ 0

O=C(O)Cn1c(C(=O)Nc2nc(-c3ccccc3Cl)cs2)cc2ccccc21
scaled lipid accumulation score [3]: ≤ -0.001

CC1=CC(=O)C2=C(C)CC[C@@H]3[C@H](OC(=O)[C@H]3C)[C@@H]12 [Leucomisine]
scaled lipid accumulation score: ≤ 0

CCCCC[C@H](O)/C=C/[C@H]1C(=O)C[C@H](O)[C@@H]1CCCCCCC(=O)O [Prostaglandin D1]
scaled lipid accumulation score [1]: 0.018

CCCCC[C@H](O)/C=C/[C@H]1C(=O)C=C[C@@H]1C/C=C\CCCC(=O)O [Prostaglandin J2]
scaled lipid accumulation score [1]: ≤ 0 and ≤ -0.021

C[C@]1(O)C[C@@H](c2nc(-c3ccc4ccc(-c5ccccc5)nc4c3)c3c(N)nccn32)C1 [OSI-906 (Linsitinib)]
scaled lipid accumulation score [2]: ≤ 0
scaled lipid accumulation score [3]: ≤ 0

C[C@]1(O)C[C@@H](c2nc(-c3ccc4ccc(-c5ccccc5)nc4c3)c3c(N)nccn32)C1
scaled lipid accumulation score (library stock concentration: 80 uM): 0.05
scaled lipid accumulation score (library stock concentration: 400 uM): ≤ -0.009
scaled lipid accumulation score (library stock concentration: 2 mM): ≤ -0.009
scaled lipid accumulation score [3]: ≤ -0.009

Cl.O=S(=O)(c1cccc2c(Cl)cccc12)N1CCCNCC1 [ML 9 hydrochloride]
scaled lipid accumulation score [3]: 0.941 (active)

NCCCCCCCCCCNS(=O)(=O)c1cccc2c(Cl)cccc12 [A-7 hydrochloride]
scaled lipid accumulation score [3]: 0.41

Cl.O=S(=O)(c1cccc2c(Cl)cccc12)N1CCCNCC1
scaled lipid accumulation score [3]: 0.935 (active)

CC1CNCCN1S(=O)(=O)c1cccc2cnccc12 (stereo unspecified)
scaled lipid accumulation score [3]: 0.081

CCCCCCCC/C=C\CCCCCC(=O)OC [cis-7-Hexadecenoic Acid methyl ester]
scaled lipid accumulation score [1]: ≤ 0

CNc1nc(Nc2cn(C(C)(C)C#N)nc2C)ncc1C(F)(F)F
scaled lipid accumulation score [2]: ≤ -0.009
scaled lipid accumulation score [3]: 0.132

N[C@@H]1[C@H]2CN(c3nc4c(cc3F)c(=O)c(C(=O)O)cn4-c3ccc(F)cc3F)C[C@@H]12 [Trovafloxacin mesylate]
scaled lipid accumulation score [3]: 0.112

CCCCCCCCCC(=O)NC(CN1CCOCC1)C(O)c1ccccc1 (racemic)
scaled lipid accumulation score [1]: ≤ -0.021

Cc1ccc(C(=O)Cn2c3c(sc2=N)CCCC3)cc1 [Pifithrin-.alpha.]
scaled lipid accumulation score [1]: ≤ 0

O=C(O)CCC/C=C\C[C@@H]1[C@@H](/C=C/[C@@H](O)CCc2cccc(C(F)(F)F)c2)[C@H](O)C[C@@H]1O [17-trifluoromethylphenyl trinor Prostaglandin F2.alpha.]
scaled lipid accumulation score [1]: ≤ 0

CCN(CC)C(=O)CCC/C=C\C[C@@H]1[C@@H](/C=C/[C@@H](O)CCc2ccccc2)[C@H](O)C[C@@H]1O [17-phenyl trinor Prostaglandin F2.alpha. diethyl amide]
scaled lipid accumulation score [1]: ≤ 0
